Rows were chosen to be rich in hits. Some 1.6% of all compounds tested hit in one or more screens of this group.
KCNQ2 pot – KCNQ2 (rat) channel potentiation | hit rate 0.54% among 310,000 | B-score at 10 µM | O88943 | CHO-K1 KCNQ2, FluxOR thallium flux fluorescence; active compounds read high;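 active means fluorescence ratio B-score at least 3 SD of library B-scores, with initial fluorescence B-score within 3 of them, cut at about 5.3 in these data; same plate scores as AID 2156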;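 further: B-score of peak minus minimum over baseline fluorescence ratio after K+ and Tl+ stimulus; positive B-score means potentiation of KCNQ2 with more thallium influx and brighter signal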
KCNQ2 inh – blocks the rat KCNQ2 potassium channel; O88943; hit rate 1.1% among 310,000; AID 2156; CHO-K1 KCNQ2, FluxOR thallium flux, 20 min; active compounds read low; B-score at 10 µM;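 active means fluorescence ratio B-score at most minus 3 library SDs, with starting brightness B-score within 2 library SDs, cut at about -5.5 in these data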
Kir21 confirm – confirmation of mouse Kir2.1 potassium channel inhibitors | AID 2032 | shares compounds with KCNQ2 pot | hit rate 41% among 2,300 | Tl flux remaining, % of negative control (active compounds read low), % at 10 µM | Kir2.1-expressing cells, FluxOR thallium flux fluorescence; active compounds read low;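 active means Primary-screen hit whose thallium flux fell at least 3 control SD below untreated wells in both duplicates, with normal baseline fluorescence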;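 further: 0% = blank wells without stimulus and 100% = stimulated no-compound controls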
Target sequence (P35561 whole entry, looked up): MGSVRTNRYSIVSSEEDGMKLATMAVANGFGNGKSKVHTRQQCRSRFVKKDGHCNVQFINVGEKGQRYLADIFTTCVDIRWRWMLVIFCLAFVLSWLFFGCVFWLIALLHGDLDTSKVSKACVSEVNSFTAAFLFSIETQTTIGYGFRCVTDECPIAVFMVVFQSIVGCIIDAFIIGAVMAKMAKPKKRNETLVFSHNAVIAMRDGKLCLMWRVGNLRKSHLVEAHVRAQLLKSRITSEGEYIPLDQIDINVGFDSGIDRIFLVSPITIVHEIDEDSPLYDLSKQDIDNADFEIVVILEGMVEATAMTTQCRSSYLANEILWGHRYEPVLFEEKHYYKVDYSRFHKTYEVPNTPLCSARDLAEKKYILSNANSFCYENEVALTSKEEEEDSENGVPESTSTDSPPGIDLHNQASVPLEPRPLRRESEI
HEK293 Tl flux – parental HEK293 activity in Kir2.1 inhibitor counter-screen; shares compounds with KCNQ2 pot; parental HEK293 cells, FluxOR thallium flux fluorescence; 0% = unstimulated blank wells; FluxOR signal as % of negative control (100 = no effect), % at 10 µM; hit rate 19% among 2,300;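 active means dye signal at least 3 control SD above or below untreated wells in both duplicates, raw fluorescence within 3, either direction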;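 further: percent is based on the flux ratio of peak minus minimum fluorescence over baseline F0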
CHO-K1 Tl ctr – alters thallium flux in parental CHO-K1 cells, KCNQ2 counter-screen | shares compounds with KCNQ2 pot | FluxOR thallium flux fluorescence; zero = vehicle mean+3SD, 100% = vehicle-minus-blank window | activity increase over 3SD of controls, % at 10 µM | hit rate 43% among 1,200;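 active means signal rise of at least 3 SD above the untreated control mean, in both duplicate wells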;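 further: counter screen of KCNQ2 potentiator hits so any rise reflects channel-independent effects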
KCNQ1 sel pot – human KCNQ1 counter-target activity of KCNQ2 potentiators; CHO KCNQ1 stable, FluxOR thallium flux fluorescence; beyond 3SD, as % of vehicle-control signal; shares compounds with KCNQ2 pot; hit rate 28% among 1,200; activation over 3SD threshold, % at 10 µM; AID 2283;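 active means fluorescence ratio rise of at least 3 SD of vehicle wells above their mean, in both replicate wells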;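 further: 0% = vehicle mean plus 3 SD and 100% = vehicle minus unstimulated blank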
KCNQ2 pot conf – rat KCNQ2 channel potentiator confirmation; CHO-KCNQ2 cells, FluxOR thallium flux fluorescence; potentiation, less the hit threshold, % at 10 µM; shares compounds with KCNQ2 pot; hit rate 68% among 1,200;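 active means fluorescence ratio rising 3 SD or more over the vehicle control mean in both replicates, plus primary screen hit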;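 further: peak minus minimum thallium fluorescence divided by baseline after K/Tl stimulus; 0% = vehicle mean plus 3 SD and 100% = vehicle minus unstimulated blank difference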
Kir21 spec – tests whether KCNQ2 potentiators also affect mouse Kir2.1; activity over 3SD threshold, % at 10 µM; hit rate 2% among 1,200; HEK293 Kir2.1, FluxOR thallium flux fluorescence; shares compounds with KCNQ2 pot;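 active means fluorescence ratio rise of at least 3 SD above the vehicle-control mean, seen in both replicates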;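 further: 0% = vehicle mean plus 3 SD and 100% = vehicle minus no-stimulus blank window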
KCNQ2 W236L MoA – KCNQ2 potentiators acting on retigabine-insensitive rat KCNQ2 W236L mutant; shares compounds with KCNQ2 pot; CHO KCNQ2-W236L, automated patch clamp current; current increase over 3SD of negative controls (%), active compounds read high, % at 25 µM; hit rate 10% among 940;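 active means current increase at least 3 SD of the untreated controls above them in both duplicate recordings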
* hit, by the source's call.

How did CSc1cccc(NC(=O)c2cc(S(=O)(=O)N3CCc4ccccc43)cn2C)c1 do in these assays?
KCNQ2 inh: inactive

What do the screens show for `c1ccc(COn2nnc3ccccc32)c(COn2nnc3ccccc32)c1`?
KCNQ2 inh: inactive; Kir21 confirm: 71.5%*; HEK293 Tl flux: inactive

How did Clc1ncnc2scc(-c3ccccc3)c12 do in these assays?
KCNQ2 pot: 1.32; KCNQ2 inh: inactive

What do the screens show for `CN(C(=O)CSc1ncnc2scc(-c3ccccc3)c12)C1CCS(=O)(=O)C1` (stereo not given)?
KCNQ2 pot: 0.37; KCNQ2 inh: inactive

How did COc1cccc(C(=O)NNC2=C(C(=O)C(F)(F)F)CCC2)c1 do in these assays?
KCNQ2 pot: 6.38*; KCNQ2 inh: inactive; Kir21 confirm: inactive; HEK293 Tl flux: inactive; CHO-K1 Tl ctr: 3.0*; KCNQ1 sel pot: -6.7; KCNQ2 pot conf: 20.6*; Kir21 spec: -27.9; KCNQ2 W236L MoA: inactive

What do the screens show for `C/C(N)=C(/C#N)C(=O)COC(=O)CC1CCCC1`?
KCNQ2 inh: inactive

How did CNC(=O)CSc1nnc(SCCC(=O)O)s1 do in these assays?
KCNQ2 pot: 0.65; KCNQ2 inh: inactive

Results for C=CCn1c(SCc2cccc(C#N)c2)nnc1-c1ccccc1O ?
KCNQ2 pot: 0.25; KCNQ2 inh: inactive; Kir21 confirm: 52.0%*; HEK293 Tl flux: inactive

Results for O=C(Cn1cc([N+](=O)[O-])cn1)N1CCN(Cc2ccc3c(c2)OCO3)CC1 ?
KCNQ2 inh: inactive

How did CCCCCCCC/C=C\CCCCCCCC(=O)O do in these assays?
KCNQ2 pot: 6.78*; KCNQ2 inh: inactive; Kir21 confirm: inactive; HEK293 Tl flux: inactive; CHO-K1 Tl ctr: -9.8; KCNQ1 sel pot: 32.6*; KCNQ2 pot conf: -13.2; Kir21 spec: -30.9

How did Nc1ncc(Br)cc1S(=O)(=O)NCCc1ccccc1 do in these assays?
KCNQ2 inh: inactive

What do the screens show for `C=CCn1c(=S)[nH]c2scc(-c3cccs3)c2c1=O`?
KCNQ2 pot: 25.1*; KCNQ2 inh: inactive; Kir21 confirm: inactive; HEK293 Tl flux: 512.0%*; CHO-K1 Tl ctr: 11.7*; KCNQ1 sel pot: -12.9; KCNQ2 pot conf: 106.4*; Kir21 spec: -2.8; KCNQ2 W236L MoA: inactive

Results for O=c1c2ccccc2sn1-c1ccccc1 ?
KCNQ2 inh: inactive

How did C=CCOc1ccc(/C=C2/C(=N)N3N=C(CC(=O)N4CCCC4)SC3=NC2=O)cc1OC do in these assays?
KCNQ2 pot: 0.31; KCNQ2 inh: inactive

How did Cc1ccc(Oc2cc(C)nc(-c3ccccc3O)n2)cc1 do in these assays?
KCNQ2 inh: inactive

How did O=C(c1cnn2c(C(F)(F)F)cc(-c3ccco3)nc12)N1CCCCCC1 do in these assays?
KCNQ2 pot: 0.19; KCNQ2 inh: inactive

Results for CCC(=O)c1ccc(OCC(=O)OCC(=O)NCCC2=CCCCC2)cc1 ?
KCNQ2 inh: inactive

Results for O=C(N/N=C/c1ccc(-c2ccc(Br)cc2)o1)c1ccc2c(c1)OCO2 ?
KCNQ2 inh: inactive

How did COc1ccccc1N=Nc1ccc(O)c2ncccc12 do in these assays?
KCNQ2 pot: 6.72*; KCNQ2 inh: inactive; Kir21 confirm: inactive; HEK293 Tl flux: inactive; CHO-K1 Tl ctr: -7.2; KCNQ1 sel pot: -21.1; KCNQ2 pot conf: 1.5*; Kir21 spec: -28.4; KCNQ2 W236L MoA: inactive

How did COc1ccccc1NC1=C(NC(C)=O)C(=O)c2ccccc2C1=O do in these assays?
KCNQ2 pot: 8.01*; KCNQ2 inh: inactive; Kir21 confirm: inactive; HEK293 Tl flux: inactive; CHO-K1 Tl ctr: -27.3; KCNQ1 sel pot: -26.9; KCNQ2 pot conf: 4.8*; Kir21 spec: -32.5; KCNQ2 W236L MoA: inactive

What do the screens show for `O=Nc1c(O)n(Cc2cccc(Cl)c2)c2ccccc12`?
KCNQ2 inh: inactive

What do the screens show for `CN(C)c1ccc(-n2cccc2/C=C/[N+](=O)[O-])cc1`?
KCNQ2 inh: inactive

What do the screens show for `CCCCn1c(SCC(N)=O)nc2c(sc3ccccc32)c1=O`?
KCNQ2 pot: 0.35; KCNQ2 inh: inactive

Results for COc1cccc(CN2CCN(C(=O)c3cc(-c4ccccn4)nc4ccc(Cl)cc34)CC2)c1 ?
KCNQ2 inh: inactive

Results for Cc1cc(C)nc(SCCCNCc2ccc(Br)cc2)n1 ?
KCNQ2 pot: 0.38; KCNQ2 inh: inactive; Kir21 confirm: 45.0%*; HEK293 Tl flux: inactive

How did Cc1ccc(CN2CCC(c3cc(-c4cccs4)n[nH]3)CC2)cc1 do in these assays?
KCNQ2 inh: inactive; Kir21 confirm: 26.0%*; HEK293 Tl flux: inactive

How did COc1ccc(C(OCC(O)CNCCc2ccccc2)c2ccc(OC)cc2)cc1 (stereo not given) do in these assays?
KCNQ2 inh: inactive; Kir21 confirm: 43.5%*; HEK293 Tl flux: inactive

How did CCCCn1c(N)c(N(CCOC)C(=O)COc2ccc(OCC)cc2)c(=O)[nH]c1=O do in these assays?
KCNQ2 pot: 0.94; KCNQ2 inh: inactive

Results for CC12CCC(C(=O)Nc3cccc4ccccc34)(C1Br)C2(C)C (stereo not given) ?
KCNQ2 pot: 10.3*; KCNQ2 inh: inactive; Kir21 confirm: inactive; HEK293 Tl flux: inactive; CHO-K1 Tl ctr: 1.5*; KCNQ1 sel pot: -24.9; KCNQ2 pot conf: 48.5*; Kir21 spec: -21.1; KCNQ2 W236L MoA: inactive

How did CCCCCN(C(=O)CCC(=O)OCC(=O)c1c(C)cc(C)cc1C)c1c(N)n(CCCC)c(=O)[nH]c1=O do in these assays?
KCNQ2 pot: 0.48; KCNQ2 inh: inactive

Results for O=c1c2ccccc2sc2ccc(C#CC3(O)CCCCC3)cc12 ?
KCNQ2 inh: inactive

Results for COc1ccc(C)cc1Nc1n[n+](-c2ccccc2)c(-c2cc(OC)c(OC)cc2Br)s1 ?
KCNQ2 pot: -6.36; KCNQ2 inh: -6.36*; Kir21 confirm: 53.0%*; HEK293 Tl flux: inactive

How did CCOc1ccc(-c2c(C(=O)N/N=C/C3CCCCC3)nnn2-c2nonc2N)cc1 do in these assays?
KCNQ2 pot: 0.98; KCNQ2 inh: inactive

How did CCCCNS(=O)(=O)c1ccc2nc(-c3cccs3)cc(C(=O)NCC(OC)OC)c2c1 do in these assays?
KCNQ2 inh: inactive

Screens deposited in PubChem BioAssay by Johns Hopkins Ion Channel Center.
